According to PubChem BioAssay (NCI):
Values joined by “and” are separate entries in the source; they are usually repeats but may differ in a detail not shown here. Identical values can stand only once. About 83,000 compounds went through this panel and 20% of them were active in at least one assay; those are over-represented in the sample as a whole.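 Values shown are percent growth following 48 h exposure of cells in 96-well plates to a single concentration of compound; below 10 was considered active.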 Values without a mark were called inactive. Active and inactive are the calls of the source.

Tested on: MDA-MB-468 breast
Experiment: NCI-60 one-dose screen, 48 h (100 = growth as untreated, 0 = no growth, -100 = all killed)
Details: 10 µM unless noted

For C[C@@H]1C[C@H]2C(=O)O[C@@H](C)[C@H](NC(=O)[C@H](Cc3cc(F)cc(F)c3)NC(=O)Nc3ccc(C4CC4)cc3F)C(=O)N3CCC[C@H]3C(=O)N3CCCC[C@H]3C(=O)N[C@@H](C)C(=O)N2C1, which growth is on record?
Its growth is -16.1% (active).

With CC(=O)Cc1ccc(-c2ccccc2)cc1 as the compound, how does the growth read?
Its growth is 93.7%.

With Cc1noc(C)c1-c1ccc2nc(NC(=O)[C@H]3CCN(C#N)C3)cn2c1 as the compound, how does the growth read?
The growth was 57.3%.

Which growth does the source give for COC(=O)C[Se]C(=O)Cc1c(C)n(C(=O)c2ccc(Cl)cc2)c2ccc(OC)cc12 here?
The growth was -18.4% (active).

How did the growth turn out when CCCCCCCCCCCCCCCCCN was run?
Its growth is 101%.

Which growth does the source give for Cc1nnc(NC/C=C/c2ccccc2)s1 here?
Its growth is 106% and 92%.

CC(C)Sc1nc(Cl)c(C#N)c(-c2ccc(F)cc2)n1 was tested. Which growth did it give?
Its growth is 98.9%.

For Cc1ccc(-n2nnnc2N)c(C)c1, which growth is on record?
The growth was 115%.

For COc1cc(NC(C)CCCN)c2nc(C)ccc2c1Oc1ccc(F)cc1 (configuration not stated), which growth is on record?
Its growth is 57.3%.

O=C1/C(=C/c2ccccc2)SC(=S)N1CCc1ccc(O)cc1 was tested. Which growth did it give?
Its growth is 73.9%.

How did the growth turn out when O=C(NCc1ccco1)C1CCN(S(=O)(=O)c2ccc(Cl)cc2)CC1 was run?
The growth was 56.2%.

With CCOC(=O)CNC(=O)Sc1ccc(C(C)(C)C)cc1 as the compound, how does the growth read?
Its growth is 111%.

Which growth does the source give for COc1ccc(-c2cc(-c3cc(OC)ccc3OC)nc(SCC(=O)c3ccccc3)c2C#N)cc1 here?
The growth was 106%.

Which growth does the source give for Cc1onc(-c2ccccc2Cl)c1C(=O)N[C@@H]1C(=O)N2[C@@H]1SC(C)(C)[C@@H]2C(=O)O here?
The growth was 109%.

Which growth does the source give for C=C1C(=O)O[C@H]2[C@H]1CC/C(C=Nc1c(N)cc(C(F)(F)F)cc1C(F)(F)F)=C\CC[C@@]1(C)O[C@@H]21 here?
Its growth is -58.1% (active).

Which growth does the source give for CCN(CC)CCOc1ccc(/C(=C(\C)Cc2ccc(OC)cc2)c2ccc(O)cc2)cc1 here?
The growth was -18.7% (active).

With O=C(Nc1ccc(N2CCNCC2)cc1)c1[nH]ncc1Nc1cc(Oc2ccccc2)ncn1 as the compound, how does the growth read?
The growth was 34.6%.

Which growth does the source give for CC1CCCCC[N+]12CCCC2 (configuration not stated) here?
Its growth is 99.4%.

For CCNC(=O)Oc1ccc(/C(=C(/CC)Cc2ccccc2)c2ccc(OCCN3CCCC3)cc2)cc1, which growth is on record?
Its growth is 87.5%.

For Nc1nc2ncc(CNc3ccc(C(=O)NC(CCC(=O)NC(CCC(=O)NC(CCC(=O)NC(CCC(=O)NC(CCC(=O)O)C(=O)O)C(=O)O)C(=O)O)C(=O)O)C(=O)O)cc3)nc2c(=O)[nH]1 (configuration not stated), which growth is on record?
Its growth is 131%.

How did the growth turn out when O=C(N/N=C/C=C\c1ccccc1)C(=O)N/N=C/C=C/c1ccccc1 was run?
Its growth is 105%.

With Cc1ccc2oc(=O)cc(-c3cc(-c4cc5ccccc5oc4=O)nc(N)c3C#N)c2c1 as the compound, how does the growth read?
Its growth is 68.7%.

Cc1ccc(-n2c(C)nn3c(=O)c4c5c(sc4nc23)CN(C)CC5)cc1 was tested. Which growth did it give?
The growth was 102%.

With COc1ccc2c(c1)OC(N)=C(C#N)C2c1cc(OC)c(OC)c(OC)c1 (configuration not stated) as the compound, how does the growth read?
The growth was -20.9% (active).

O=c1c2ccccc2nc(COc2ccccc2)n1NS(=O)(=O)c1ccc(Cl)cc1 was tested. Which growth did it give?
Its growth is 40.4%.

CC1=CC(=O)CC(C)(C)[C@@]1(O)/C=C/[C@@H](C)O was tested. Which growth did it give?
The growth was 72.9%.

Which growth does the source give for CN1C2CCC1CN(c1cnc(C(=O)Nc3cc(F)cc4cccnc34)cn1)C2 here?
Its growth is 13.1%.

How did the growth turn out when Nc1nc2ccccc2c2c(=O)c3cc(Cl)ccc3sc12 was run?
The growth was 21.3%.

For Cn1c2ccccc2c2c3c(c4c5cccnc5[nH]c4c21)C(=O)N(O)C3=O, which growth is on record?
Its growth is 0.0154% (active).

Cc1cc(Cc2ccccc2)c(O)c(Cc2ccccc2)c1 was tested. Which growth did it give?
The growth was 95.8%.

CCCCCCNC(=O)Nc1ccc2cc3ccc(NC(=O)NCCCCCC)cc3nc2c1 was tested. Which growth did it give?
Its growth is 18.6%.

Which growth does the source give for COc1ccc(-c2nn(C(=O)NCCN(C)C)cc2-c2ccncc2)cc1Cl here?
Its growth is 4.11% (active).

Which growth does the source give for CN1C(=O)N(C)C2C1NN=c1s/c(=C\C=C\c3ccccc3)c(=O)n12 (configuration not stated) here?
The growth was 13.9%.

For O=C(c1ccccc1)C(Nc1ccccc1)c1ccccc1 (configuration not stated), which growth is on record?
The growth was 88.7%.

For COc1ccc(C(=O)c2cc3c(N)c(C(=O)Nc4cccc(OC)c4)sc3nc2C)cc1, which growth is on record?
Its growth is 4.38% (active).

With CCCCCCCCCC[C@@H](C)[C@@H]1CC(=O)N[C@H]([C@@H](C)O)C(=O)N[C@@H](C)C(=O)N[C@H](C)C(=O)N[C@@H](CCC(N)=O)C(=O)N[C@H](Cc2ccc(O)cc2)C(=O)N[C@@H](C(C)CC)C(=O)O1 (some centres not stated) as the compound, how does the growth read?
Its growth is 2.46% (active).

CC(C)(C)OC(=O)NC(CSCc1ccccc1)C(=O)ON1C(=O)CCC1=O (configuration not stated) was tested. Which growth did it give?
Its growth is 115%.
